# Screens: PubChem, National Center for Advancing Translational Sciences (NCATS)
# In the library only some 3.3% were active in any assay of this set; here they are far more common.
# VACV Venus inh – qHTS for Stage-Specific Inhibitors of Vaccinia Orthopoxvirus: Venus Reporter Primary qHTS; Vaccinia virus Venus reporter expression, fluorescence; Potency, µM (series often up to 36.5 µM), without a hit: at the highest dose activity change, negative = inhibition, hits mostly inhibitors; 0.46% of 330,000 active; AID 720580, 2013; calls by dose curve; tested in A549 cells; further: nearly all actives have a fitted effect of over 30% in size
# VACV mCherry inh – qHTS for Stage-Specific Inhibitors of Vaccinia Orthopoxvirus: mCherry Reporter Primary qHTS; Vaccinia virus mCherry reporter infection, fluorescence; Potency, µM (top dose mostly 36.5 µM), inactives show at the top dose activity change, negative = inhibition, actives largely listed as inhibitors; 0.63% of 310,000 active; AID 720579, 2013; calls by dose curve; tested in A549 cells; further: nearly all actives have a fitted effect of over 35% in size
# HCV inhibitor – qHTS Assay for Inhibitors of Hepatitis C Virus (HCV) | Huh7.5.1 HCVcc-Cre infection, luciferase reporter, 44 h | Potency, µM (series often up to 41.8 µM), for the others: at the top dose activity change, negative = inhibition, actives largely listed as inhibitors | AID 651820, 2012 | 3.4% of 340,000 active; active means well fitted inhibition curve with a large enough effect; inconclusive means small, poorly fitted or top-dose-only effect, or another doubt; inactive means no such curve, though single readings can be large or run the other way
#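 Seed cells (1,000/well) for 4 h; treat with compound and infect with HCVcc-Cre, moi about 0.5. Incubate 44 h, then detect luciferase activity.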
# The depositor's hits bear a star; i = inactive; ? = inconclusive; · = no result shown; [ ] = another dose, or the depositor's remark. On the % scale 0 is the no-effect control and ±100 the full control effect; potency means the concentration at half of the fitted maximal effect.
SMILES,VACV Venus inh,VACV mCherry inh,HCV inhibitor
CCCn1c2c(c(O)c(C(=O)Nc3ncccc3O)c1=O)CCCC2,-20.8%,·,3.8%
CCCOC(=O)c1cccc(NC(=O)CSc2nnc3cc(C)c4ccccc4n23)c1,-8.0%,-12.6%,·
CCc1ccc2c(COC(=O)c3n[nH]c4ccccc34)cc(=O)oc2c1,?,-29.0%,10µM*
Cc1c(Cl)cccc1NC(=S)NCCc1ccc(F)cc1,-8.5%,-18.1%,10.0%
O=C(Nc1ccc(Br)cc1)c1cccc(OC(=S)N2CCOCC2)c1,-14.8%,i,8.91µM*
O=C(O)c1sccc1SCc1ccc(Cl)c(Cl)c1,·,·,6.2%
CCNc1nc(NC(C)C)nc(N(C#N)CC(=O)OC)n1,-10.9%,-14.6%,-3.9%
COc1ccc(N(C(=O)c2snc(C(N)=O)c2N)C(C(=O)NC2CCCC2)c2ccc(F)cc2)c(OC)c1 (stereo not given),4.7%,i,11.2µM*
CCc1cc2c(=O)c(-c3ccc4c(c3)OCCO4)coc2cc1OS(C)(=O)=O,?,?,11.2µM*
Cc1cccn2cc(CCNC(=O)c3cccs3)nc12,-6.7%,?,6.5%
Cc1ccc2cc(C#N)c(N3CCCN(C(=S)NCCCN(C)C)CC3)nc2c1,?,-8.9%,10µM*
CCOC(=O)C1CCN(C(=O)COc2ccc(Br)cc2)CC1,·,·,0.1%
CC(=O)c1cn(CC(=O)Nc2ccccc2Cl)c2ccccc12,·,·,11.2µM*
CCOC(=O)c1sc(N2C(=O)c3oc4ccc(F)cc4c(=O)c3C2c2ccc(C)cc2)nc1C (stereo not given),20.0%,16.5%,·
Cc1ccc(-n2ncc(C(=O)NCCN3CCCC3)c2C2CCN(C(=O)OC(C)(C)C)CC2)cc1,-21.0%,i,·
COc1ccccc1CN(CC(=O)NCc1ccc(F)cc1)C(=O)c1csnn1,-12.4%,-12.3%,5.9%
COc1cc(CCC(=O)NCc2ccc3c(c2)CCN3C(=O)c2ccc(F)cc2)cc(OC)c1OC,-3.8%,-14.3%,·
Cc1ccc(Nc2nc(N)nc(CCl)n2)c(C)c1,·,·,0.501µM*
O=C(N/N=C/c1[nH]c2ccccc2c1Cl)c1cccc(Br)c1,0.0%,-10.1%,7.08µM*
CC(Sc1nn(-c2ccc(F)cc2)c(=S)s1)C(=O)c1c(N)n(C)c(=O)n(C)c1=O (stereo not given),-21.6%,?,?
COc1cc(NC(=O)c2ccc([N+](=O)[O-])o2)ccc1NC(=O)c1cccs1,10µM*,10µM*,?
COC(=O)C(Cc1ccccc1)NC(=O)CCc1c[nH]c2ccccc12 (stereo not given),-0.8%,-11.3%,2.5%
Cc1ccc(NC(=O)c2cccs2)cc1[N+](=O)[O-],-16.3%,-14.1%,7.94µM*
COc1cc(NC(=O)CN2C(=O)C(c3ccc(C)cc3)=NC23CCCCCC3)cc(OC)c1,-10.8%,-21.3%,·
Nc1ncnc2c1ncn2C1OC(CO)C(O)C1N (stereo not given),-3.1%,-0.2%,5.8%
SMILES,VACV Venus inh,VACV mCherry inh,HCV inhibitor
Cn1c(=S)[nH]c2cc(C(=O)N3CCN(C(=O)c4ccccc4)CC3)ccc2c1=O,-17.6%,-21.9%,·
O=C(c1ccc2c(=O)n3c(nc2c1)CCCCC3)N1CCN(c2cccc(Cl)c2)CC1,-12.0%,4.4%,3.7%
COC(=O)c1cccc(NC(=O)C2CCN(S(=O)(=O)Cc3ccccc3)CC2)c1C,-2.2%,-7.0%,·
CCCCNC(=O)c1nc(-c2cccnc2)oc1-c1ccc(OC(F)(F)F)cc1,-5.9%,-24.3%,·
Cc1ccccc1OC(=O)c1cccnc1,·,·,11.9%
C[C@@H]1CN([C@@H](C)CO)C(=O)c2cc(NS(C)(=O)=O)ccc2O[C@H]1CN(C)Cc1ccc(Oc2ccccc2)cc1,?,?,-13.3%
COc1ccc(/C=C/c2cnccn2)cc1OC,-12.8%,21.9%,·
CNC(=O)CSc1nc2cccnc2n1-c1ccc(F)cc1,-3.4%,-1.3%,-16.0%
Cc1c(Cl)sn(-c2ccc(Cl)cc2)c1=O,?,?,2.51µM*
CCC(CC)C(=O)NCc1ccc(OC)cc1,0.5%,-12.0%,-2.2%
COc1cccc(CNC(=O)c2c(OC)cc(=O)n3c2CCN(C(=O)c2ccc(Cl)cc2)CC3)c1,0.0%,i,·
CC(C)(C)n1nnnc1C(c1cccs1)N(Cc1ccc(Cl)cc1)CC1CCCO1 (stereo not given),?,11.2µM*,?
Cc1ccc(CN2CCSc3ccc(C(=O)NCCCN4CCOCC4)cc32)cc1,·,·,-21.1%
Cc1[nH]c(=O)[nH]c1C(=O)CCCCC(=O)O,-10.6%,-3.3%,13.5%
Cc1ccc(C(=O)NC(=S)Nc2ccc(N3CCOCC3)cc2)cc1C,-13.7%,-24.4%,7.94µM*
Cc1nc2ccccc2c2oc(C(=O)N3CC(C)CC(C)C3)cc12 (stereo not given),·,·,15.0%
O=C1CC(N2CCN(c3nc4ccccc4s3)CC2)C(=O)N1Cc1cccs1 (stereo not given),?,·,14.1µM*
COc1ccccc1NC(=O)Nc1ccc(-n2ccc(C(F)(F)F)n2)cc1,-28.3%,i,5.62µM*
OC1(c2nc3ccccc3[nH]2)CCCCC1,-7.1%,i,17.0%
CCCNC(=O)C1CN(C(=O)c2nn(Cc3ccccc3)c(=O)c3ccccc23)c2ccccc2O1 (stereo not given),-5.1%,i,12.7%
COc1ccc(CN2CCN(C(C)=O)CC2)cc1OC1CCN(C(=O)c2ccc3[nH]c(C)c(C)c3c2)CC1,1.6%,-9.9%,·
CC(=O)Nc1ccc(S(=O)(=O)/N=C2\C(=O)c3ccccc3C([O-])=C2n2cc[n+](-c3ccccn3)c2)cc1,·,·,-4.9%
O=C1CCN(Cc2cccn2-c2ccccn2)CCN1Cc1ccccc1C(F)(F)F,11.1%,-14.5%,·
CC1CCCCN1CCCNC(=O)c1ccc2c(=O)n(CCc3ccccc3)c(=O)[nH]c2c1 (stereo not given),·,·,3.98µM*
COC(=O)c1cnn2c(C(F)(F)F)cc(-c3ccccc3)nc12,-6.2%,i,-22.5%
SMILES,VACV Venus inh,VACV mCherry inh,HCV inhibitor
C1=Nc2ccccc2/C1=C/c1ccccc1,-5.6%,-14.5%,·
CCN(CC)CCN(C(=O)c1cc2ccccc2cc1OC)c1nc2ccc(OC)cc2s1,·,·,11.2µM*
O=C(Nc1cccc(S(=O)(=O)N2CCCCC2)c1)c1ccc(N2CCCC2=O)cc1,-6.5%,-9.8%,-8.7%
CC(Sc1n[nH]c(=O)n1Cc1ccccc1)C(=O)NCC1CCCO1 (stereo not given),-2.1%,i,0.3%
CCc1cccc(NC(=O)c2cccc3c2C(=O)N(CC2CCCO2)C3)c1 (stereo not given),9.2%,-0.7%,11.2µM*
CCn1cc(CN2CCC(C(=O)Nc3ccc(Oc4ccccc4F)cc3)CC2)cn1,-25.8%,i,·
CC1CC(C)CN(C(=O)CNC(=O)c2sc3ccccc3c2Cl)C1 (stereo not given),·,·,8.91µM*
CC(C)c1c(C(=O)NCC2(N3CCCCC3)CCCC2)cnn1-c1nccc(-c2ccco2)n1,-10.7%,-14.6%,·
CC[n+]1c(C)sc2c3ccsc3ccc21,0.0%,i,13.0%
COc1ccc(N2C(=O)CSC2c2ccccc2F)c(OC)c1 (stereo not given),-8.7%,-15.4%,5.9%
